According to PubChem BioAssay AID1875 (Broad Institute, 2009):
The whole screen tested about 300,000 compounds, of which about 65 (0.02%) were called active.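 How the source made its calls: active means lowest replicate activity score at least 50, where 100 means six control SD above control mean; inconclusive means lowest score under 50 but half or more replicates reach 50; inactive means the rest.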 Shown is part of a subset that was picked to be rich in actives.

experiment: polyadenylation inhibitors in yeast reporter cells, primary screen, luminescence, S. cerevisiae (AID 1875);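 further: yeast exposed to compound for 9 h at 30 °C; higher score means more reporter readthrough which indicates perturbed polyadenylation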; settings: S. cerevisiae SKY197-pL101 polyadenylation reporter, beta-gal luminescence; at 12 µM; hits give high values; efflux-impaired pdr1/pdr3 knockout yeast; score 100 = 6 SD above DMSO

Activity score, inactive:
CC(C)COP(=O)(c1ccc(N(C)C)cc1)C(Nc1ccccc1)c1cccnc1 (stereo unspecified) 9.1%
COCc1[nH][nH]c(=O)c1C=Nc1ccc(F)cc1F -2.51%
Cn1c(N)c(C(=O)COC(=O)/C=C/c2ccc(OC(F)F)cc2)c(=O)n(C)c1=O 0.664%
COc1ccccc1OCc1ccc(C(=O)NC(C)c2ccccc2)o1 (stereo unspecified) 9.72%
CCOc1ccccc1N1C(=O)CC(Sc2nccc(C)n2)C1=O (stereo unspecified) 13.3%
O=C(COc1coc(CN2CCN(c3ccccc3)CC2)cc1=O)N1CCc2ccccc21 -4.04%
COc1cccc(CNS(=O)(=O)c2cc3c(cc2C)n(C)c(=O)c(=O)n3C)c1 -4.51%
COc1ccc(C2/C=C\CN(S(=O)(=O)c3cccs3)CC(=O)N2Cc2ccc(F)cc2)cc1 (stereo unspecified) 1.94%
Cc1ccc(-n2nc(N)c3c(=O)oc(N(C)C)nc32)cc1 -13.9%
COc1cccc(C(=O)Nc2nnc(S(=O)(=O)N3CCOCC3)s2)c1 16.5%
NC(=O)c1oc2ccccc2c1NC(=O)CS(=O)(=O)c1ccccc1 13.3%
Cc1ccc(-c2cc(C(=O)NCc3cn(C)nc3C)c3cc(Br)ccc3n2)cc1 2.61%
CCCCn1c(N)c(N(CCOC)C(=O)c2cccc(OCc3ccccc3)c2)c(=O)[nH]c1=O -6.78%
COc1cc(NS(=O)(=O)c2ccc(NC(=O)c3ccc([N+](=O)[O-])cc3)cc2)ncn1 -0.0482%
CS(=O)(=O)N(CC(=O)N1CCc2ccccc2C1)c1ccc(Br)cc1 -7.16%
CCc1noc(C)c1C(=O)Oc1ccc(N(C)S(=O)(=O)c2ccc(C)c(C)c2)cc1 0.103%
CC(C)CCNC(=O)c1cccnc1Sc1ccccc1 -10.2%
Cc1ccc2nc(SCC(=O)Nc3cccc4ccccc34)nc(=O)n2c1 -16.5%
O=C(c1ccncc1)N1CCN(S(=O)(=O)c2cc(C(F)(F)F)cc(C(F)(F)F)c2)CC1 9.96%
COCCNC(=S)N1CCN(C)CC1 -14.8%
CCOC(=O)CNC(=O)CSc1ccc2nnc(-c3cccnc3)n2n1 7.59%
COc1ccc(NC(=O)C/C(C)=N/NC(=O)c2cnccn2)cc1Cl 4.46%
CCNC(=O)CC1C(=O)N(c2ccc(OC)cc2)C(=O)N1CCOC (stereo unspecified) 13.9%
O=S(=O)(NCCc1ccc(Cl)cc1)c1cccs1 14.8%
Cc1cccc(N(C(=O)c2sc(C)nc2C)C(C(=O)NCC2CCCO2)c2ccccc2)c1 (stereo unspecified) -7.81%
CCn1cc(CN2CCC(C(=O)Nc3cccc(-c4cccc(Cl)c4)c3)CC2)c(C)n1 3.2%
Cc1ccc(Cl)cc1N1CCN(C(=O)c2cccc3c(=O)c(C)c(-c4ccccc4)oc23)CC1 5.32%
COc1ccc(C(CNC(=O)c2ccc(S(=O)(=O)Nc3ccccc3F)cc2)N(C)C)cc1 (stereo unspecified) 4.77%
CC(C)c1ccc(NC(=O)[C@@H](NC(=O)N2CC(=O)Nc3ccccc32)C(C)C)cc1 8.86%
COc1ccc(CNC(=O)c2ccc(Br)s2)cc1OC 6.38%
O=C(NN1C(=O)C2C3C=CC(O3)C2C1=O)c1ccncc1 (stereo unspecified) 2.42%
